Laboratory results taken from paper PMC7862700, “An all-to-all approach to the identification of sequence-specific readers for epigenetic DNA modifications on cytosine”.

Columns and labels:
Test in all cases: DAPPL (digital affinity profiling via proximity ligation, sequencing); 10 mM Tris-HCl pH 7.5, 50 mM NaCl, 1 mM DTT, 4% glycerol, room temperature, 30 min; GST-TFs on glutathione beads, 16-mer random dsDNA library, 0.1% formaldehyde crosslink after washing; high values mean tight binding
FLI1 = biological target: T1, FLI1 (Homo sapiens, UniProt Q01543 1-452); details: protein: recombinant; tags: N-terminal GST; dsDNA, one strand shown
T1 sequence: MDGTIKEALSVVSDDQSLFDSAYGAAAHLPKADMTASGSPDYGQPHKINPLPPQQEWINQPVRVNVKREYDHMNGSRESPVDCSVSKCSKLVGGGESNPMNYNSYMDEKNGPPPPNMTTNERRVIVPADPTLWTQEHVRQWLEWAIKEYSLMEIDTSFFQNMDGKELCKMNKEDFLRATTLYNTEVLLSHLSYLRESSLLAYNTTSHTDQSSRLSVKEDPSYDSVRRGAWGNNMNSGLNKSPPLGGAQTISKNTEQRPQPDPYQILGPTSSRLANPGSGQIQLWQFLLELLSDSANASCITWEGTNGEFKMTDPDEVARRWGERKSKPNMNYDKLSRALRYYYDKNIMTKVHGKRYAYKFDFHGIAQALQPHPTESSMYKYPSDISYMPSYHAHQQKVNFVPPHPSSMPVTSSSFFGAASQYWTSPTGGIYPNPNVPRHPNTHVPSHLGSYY
Procedure, shortened: (§1)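 A tag-only sample was pooled with DNA-barcoded human transcription factors that had been expressed in yeast as GST fusions and captured on glutathione beads. The pools were incubated for 30 min at room temperature with 200 nmole of a random double-stranded 16-mer DNA library in Tris/NaCl/DTT/glycerol buffer, then washed, crosslinked with 0.1% formaldehyde, proximity-ligated (BsaI/T4 ligase, 1 h, 37 °C), PCR-amplified and sequenced on an Illumina NextSeq500. Binding signal is each hexamer's read frequency for a factor divided by its frequency for the tag-only sample.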

ELK1 = biological target: T2, ELK1 (Homo sapiens, UniProt P19419 1-428); details: protein: recombinant; tags: N-terminal GST; dsDNA, one strand shown
T2 sequence: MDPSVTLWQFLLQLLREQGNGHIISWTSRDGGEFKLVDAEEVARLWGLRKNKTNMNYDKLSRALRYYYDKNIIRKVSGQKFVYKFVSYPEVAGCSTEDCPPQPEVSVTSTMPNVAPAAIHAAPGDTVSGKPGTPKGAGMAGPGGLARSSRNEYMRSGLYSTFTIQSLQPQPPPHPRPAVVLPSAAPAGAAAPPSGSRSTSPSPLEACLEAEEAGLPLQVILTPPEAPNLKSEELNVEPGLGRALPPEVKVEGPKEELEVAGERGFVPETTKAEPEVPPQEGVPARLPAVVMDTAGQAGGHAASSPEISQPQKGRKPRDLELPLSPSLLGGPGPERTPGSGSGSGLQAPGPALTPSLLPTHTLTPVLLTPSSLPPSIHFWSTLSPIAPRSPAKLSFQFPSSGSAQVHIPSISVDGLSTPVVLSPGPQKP
Procedure, shortened: as §1

GABPA = biological target: T3, GABPA (Homo sapiens, UniProt Q06546 1-454); details: protein: recombinant; tags: N-terminal GST; dsDNA, one strand shown
T3 sequence: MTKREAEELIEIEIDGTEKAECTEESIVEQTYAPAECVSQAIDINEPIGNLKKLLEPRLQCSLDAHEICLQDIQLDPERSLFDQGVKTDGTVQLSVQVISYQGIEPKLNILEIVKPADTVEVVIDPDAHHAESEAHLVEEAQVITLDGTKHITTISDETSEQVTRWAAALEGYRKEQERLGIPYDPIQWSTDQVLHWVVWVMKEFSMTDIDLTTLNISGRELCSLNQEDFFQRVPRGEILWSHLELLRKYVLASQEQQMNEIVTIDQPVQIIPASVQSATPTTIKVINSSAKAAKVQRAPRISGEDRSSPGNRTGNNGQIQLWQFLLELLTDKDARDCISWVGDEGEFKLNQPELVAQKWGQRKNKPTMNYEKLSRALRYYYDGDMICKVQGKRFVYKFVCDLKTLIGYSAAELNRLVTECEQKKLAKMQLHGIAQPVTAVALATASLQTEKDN
Procedure, shortened: as §1

ERG = biological target: T4, ERG (Homo sapiens, UniProt P11308 1-479); details: protein: recombinant; tags: N-terminal GST; dsDNA, one strand shown
T4 sequence: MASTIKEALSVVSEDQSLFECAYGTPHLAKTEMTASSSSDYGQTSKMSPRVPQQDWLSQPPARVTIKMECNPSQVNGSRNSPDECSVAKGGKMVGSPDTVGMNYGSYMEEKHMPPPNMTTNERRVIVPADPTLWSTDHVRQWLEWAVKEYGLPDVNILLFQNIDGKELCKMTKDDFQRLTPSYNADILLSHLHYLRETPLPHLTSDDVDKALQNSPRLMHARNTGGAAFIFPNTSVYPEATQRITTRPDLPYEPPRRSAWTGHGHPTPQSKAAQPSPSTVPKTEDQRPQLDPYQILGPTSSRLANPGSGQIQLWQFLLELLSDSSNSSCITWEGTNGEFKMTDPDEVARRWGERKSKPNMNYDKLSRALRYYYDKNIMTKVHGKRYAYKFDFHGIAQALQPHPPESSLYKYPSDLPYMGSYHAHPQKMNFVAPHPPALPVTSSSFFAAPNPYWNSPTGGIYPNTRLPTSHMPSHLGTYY
Procedure, shortened: as §1

ELF1 = ELF1 (Homo sapiens, UniProt P32519 1-619); details: protein: recombinant; tags: N-terminal GST; dsDNA, one strand shown
ELF1, sequence (P32519 whole entry): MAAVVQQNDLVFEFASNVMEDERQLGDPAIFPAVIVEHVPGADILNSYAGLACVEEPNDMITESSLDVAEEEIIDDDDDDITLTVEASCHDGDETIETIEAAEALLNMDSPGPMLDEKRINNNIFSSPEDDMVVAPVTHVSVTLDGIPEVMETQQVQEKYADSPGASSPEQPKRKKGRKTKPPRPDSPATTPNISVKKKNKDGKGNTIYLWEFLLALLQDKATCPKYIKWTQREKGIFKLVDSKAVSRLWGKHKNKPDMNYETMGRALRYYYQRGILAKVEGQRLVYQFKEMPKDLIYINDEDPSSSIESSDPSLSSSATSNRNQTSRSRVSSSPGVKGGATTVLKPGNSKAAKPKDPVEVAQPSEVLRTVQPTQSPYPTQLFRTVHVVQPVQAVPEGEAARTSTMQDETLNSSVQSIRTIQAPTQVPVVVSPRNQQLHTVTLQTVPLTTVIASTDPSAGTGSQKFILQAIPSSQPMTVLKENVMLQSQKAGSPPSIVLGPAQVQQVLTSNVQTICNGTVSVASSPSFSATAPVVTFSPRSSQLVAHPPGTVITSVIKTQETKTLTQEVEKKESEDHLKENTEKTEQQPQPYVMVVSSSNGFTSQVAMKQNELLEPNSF
Procedure, shortened: as §1

EHF = biological target: T5, EHF (Homo sapiens, UniProt Q9NZC4 1-300); details: protein: recombinant; tags: N-terminal GST; dsDNA, one strand shown
T5 sequence: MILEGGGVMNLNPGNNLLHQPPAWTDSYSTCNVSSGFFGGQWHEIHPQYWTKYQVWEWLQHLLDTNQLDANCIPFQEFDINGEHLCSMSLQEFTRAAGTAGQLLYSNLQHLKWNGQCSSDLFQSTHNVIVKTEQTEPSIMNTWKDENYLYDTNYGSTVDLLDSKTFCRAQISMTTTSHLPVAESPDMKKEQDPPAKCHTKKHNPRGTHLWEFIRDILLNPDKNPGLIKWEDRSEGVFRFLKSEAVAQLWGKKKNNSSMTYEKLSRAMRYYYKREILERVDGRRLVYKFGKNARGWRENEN
Procedure, shortened: as §1

SPI1 = SPI1 (Homo sapiens, UniProt P17947 1-270); details: protein: recombinant; tags: N-terminal GST; dsDNA, one strand shown
Procedure, shortened: as §1

SPIB = SPIB (Homo sapiens, UniProt Q01892 1-262); details: protein: recombinant; tags: N-terminal GST; dsDNA, one strand shown
SPIB, sequence (Q01892 whole entry): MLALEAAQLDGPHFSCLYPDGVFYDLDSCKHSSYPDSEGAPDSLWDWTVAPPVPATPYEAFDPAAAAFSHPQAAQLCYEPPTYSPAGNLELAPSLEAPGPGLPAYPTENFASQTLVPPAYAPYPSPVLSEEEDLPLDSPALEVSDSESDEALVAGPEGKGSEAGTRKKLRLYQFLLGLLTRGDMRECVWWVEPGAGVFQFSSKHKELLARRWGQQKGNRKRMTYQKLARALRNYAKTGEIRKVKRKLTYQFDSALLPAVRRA
Procedure, shortened: as §1

ELK3 = biological target: T6, ELK3 (Homo sapiens, UniProt P41970 1-407); details: protein: recombinant; tags: N-terminal GST; dsDNA, one strand shown
T6 sequence: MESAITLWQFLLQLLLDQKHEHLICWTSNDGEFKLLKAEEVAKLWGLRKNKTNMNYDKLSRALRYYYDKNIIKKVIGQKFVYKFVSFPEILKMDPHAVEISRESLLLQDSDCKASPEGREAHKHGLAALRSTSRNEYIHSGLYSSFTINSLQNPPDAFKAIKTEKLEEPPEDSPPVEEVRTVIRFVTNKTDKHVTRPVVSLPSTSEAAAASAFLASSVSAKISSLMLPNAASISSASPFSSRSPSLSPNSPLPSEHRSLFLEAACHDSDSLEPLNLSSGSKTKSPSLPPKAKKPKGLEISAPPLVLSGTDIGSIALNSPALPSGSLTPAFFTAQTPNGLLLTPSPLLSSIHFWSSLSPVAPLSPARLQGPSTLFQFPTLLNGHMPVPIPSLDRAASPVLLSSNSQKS
Procedure, shortened: as §1

FEV = biological target: T7, FEV (Homo sapiens, UniProt Q99581 1-238); details: protein: recombinant; tags: N-terminal GST; dsDNA, one strand shown
T7 sequence: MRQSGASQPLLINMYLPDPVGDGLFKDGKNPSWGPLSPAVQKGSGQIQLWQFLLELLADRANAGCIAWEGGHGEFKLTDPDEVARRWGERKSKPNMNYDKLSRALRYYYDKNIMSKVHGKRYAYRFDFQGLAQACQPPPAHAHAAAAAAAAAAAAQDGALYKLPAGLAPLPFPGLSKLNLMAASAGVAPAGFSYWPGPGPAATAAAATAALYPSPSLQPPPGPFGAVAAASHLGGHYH
Procedure, shortened: as §1

ETV5 = ETV5 (Homo sapiens, UniProt P41161 1-510); details: protein: recombinant; tags: N-terminal GST; dsDNA, one strand shown
ETV5, sequence (P41161 whole entry): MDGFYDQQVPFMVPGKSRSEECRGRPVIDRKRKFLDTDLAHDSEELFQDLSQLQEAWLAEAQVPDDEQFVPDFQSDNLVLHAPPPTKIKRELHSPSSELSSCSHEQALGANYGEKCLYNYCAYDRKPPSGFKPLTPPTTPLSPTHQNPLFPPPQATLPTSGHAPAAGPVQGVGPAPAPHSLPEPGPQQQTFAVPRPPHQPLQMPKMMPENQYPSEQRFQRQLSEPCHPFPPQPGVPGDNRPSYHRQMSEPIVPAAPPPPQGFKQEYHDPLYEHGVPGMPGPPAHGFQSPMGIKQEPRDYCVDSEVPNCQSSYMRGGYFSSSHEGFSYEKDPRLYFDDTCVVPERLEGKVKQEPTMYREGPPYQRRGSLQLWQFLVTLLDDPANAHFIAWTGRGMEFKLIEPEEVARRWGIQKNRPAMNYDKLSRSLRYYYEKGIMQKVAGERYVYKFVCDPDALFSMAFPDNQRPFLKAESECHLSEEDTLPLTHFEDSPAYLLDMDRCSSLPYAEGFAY
Procedure, shortened: as §1

HSF1 = HSF1 (Homo sapiens, UniProt Q00613 1-529); details: protein: recombinant; tags: N-terminal GST; chain copies: 3; dsDNA, one strand shown
HSF1, sequence (Q00613 whole entry): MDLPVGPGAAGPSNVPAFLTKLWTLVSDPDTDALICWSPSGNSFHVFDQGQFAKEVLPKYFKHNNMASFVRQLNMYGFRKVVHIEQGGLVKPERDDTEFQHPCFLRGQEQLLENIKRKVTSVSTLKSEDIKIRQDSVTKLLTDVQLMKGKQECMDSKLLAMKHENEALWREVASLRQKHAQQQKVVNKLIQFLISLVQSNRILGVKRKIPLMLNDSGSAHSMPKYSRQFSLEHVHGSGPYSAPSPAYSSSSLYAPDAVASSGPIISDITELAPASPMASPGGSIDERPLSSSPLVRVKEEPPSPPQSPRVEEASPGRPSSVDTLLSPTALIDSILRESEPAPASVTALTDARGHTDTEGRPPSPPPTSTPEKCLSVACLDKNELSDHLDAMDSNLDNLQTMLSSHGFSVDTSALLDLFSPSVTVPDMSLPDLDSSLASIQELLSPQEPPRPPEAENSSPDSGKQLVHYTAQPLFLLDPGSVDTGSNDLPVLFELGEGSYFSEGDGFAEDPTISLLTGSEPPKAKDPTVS
Procedure, shortened: as §1

ELF4 = ELF4 (Homo sapiens, UniProt Q99607 1-663); details: protein: recombinant; tags: N-terminal GST; dsDNA, one strand shown
ELF4, sequence (Q99607 whole entry): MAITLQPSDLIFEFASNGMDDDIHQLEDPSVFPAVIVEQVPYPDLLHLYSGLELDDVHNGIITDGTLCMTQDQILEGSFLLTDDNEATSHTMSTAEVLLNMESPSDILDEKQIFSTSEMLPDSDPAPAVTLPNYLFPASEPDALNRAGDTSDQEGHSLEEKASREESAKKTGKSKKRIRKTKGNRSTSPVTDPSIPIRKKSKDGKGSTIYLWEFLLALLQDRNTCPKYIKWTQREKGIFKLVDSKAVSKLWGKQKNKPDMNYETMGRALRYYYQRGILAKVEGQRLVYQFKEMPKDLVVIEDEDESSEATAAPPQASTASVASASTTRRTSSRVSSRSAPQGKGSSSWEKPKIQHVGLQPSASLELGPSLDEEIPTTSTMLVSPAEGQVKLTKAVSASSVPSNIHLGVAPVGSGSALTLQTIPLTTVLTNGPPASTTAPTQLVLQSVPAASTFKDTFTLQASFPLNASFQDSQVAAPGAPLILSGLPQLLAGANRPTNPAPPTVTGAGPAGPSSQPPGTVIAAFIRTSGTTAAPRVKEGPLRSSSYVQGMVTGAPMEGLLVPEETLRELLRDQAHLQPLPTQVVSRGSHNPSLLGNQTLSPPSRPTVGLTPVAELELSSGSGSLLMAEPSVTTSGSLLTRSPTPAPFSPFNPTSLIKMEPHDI
Procedure, shortened: as §1

ELK4 = biological target: T8, ELK4 (Homo sapiens, UniProt P28324-2 1-405); details: protein: recombinant; tags: N-terminal GST; dsDNA, one strand shown
T8 sequence: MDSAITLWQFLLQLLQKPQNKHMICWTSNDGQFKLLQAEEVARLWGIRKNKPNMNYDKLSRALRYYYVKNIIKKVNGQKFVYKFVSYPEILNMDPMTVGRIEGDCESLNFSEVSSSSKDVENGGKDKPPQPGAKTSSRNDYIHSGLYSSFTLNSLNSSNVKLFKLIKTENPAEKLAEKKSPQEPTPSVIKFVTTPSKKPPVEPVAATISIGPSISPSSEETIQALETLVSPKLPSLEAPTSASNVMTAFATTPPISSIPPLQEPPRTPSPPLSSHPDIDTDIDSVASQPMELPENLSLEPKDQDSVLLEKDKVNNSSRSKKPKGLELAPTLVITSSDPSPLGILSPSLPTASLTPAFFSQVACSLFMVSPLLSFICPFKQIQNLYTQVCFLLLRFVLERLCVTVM
Procedure, shortened: as §1

ETV2 = biological target: T9, ETV2 (Homo sapiens, UniProt O00321 1-342); details: protein: recombinant; tags: N-terminal GST; dsDNA, one strand shown
T9 sequence: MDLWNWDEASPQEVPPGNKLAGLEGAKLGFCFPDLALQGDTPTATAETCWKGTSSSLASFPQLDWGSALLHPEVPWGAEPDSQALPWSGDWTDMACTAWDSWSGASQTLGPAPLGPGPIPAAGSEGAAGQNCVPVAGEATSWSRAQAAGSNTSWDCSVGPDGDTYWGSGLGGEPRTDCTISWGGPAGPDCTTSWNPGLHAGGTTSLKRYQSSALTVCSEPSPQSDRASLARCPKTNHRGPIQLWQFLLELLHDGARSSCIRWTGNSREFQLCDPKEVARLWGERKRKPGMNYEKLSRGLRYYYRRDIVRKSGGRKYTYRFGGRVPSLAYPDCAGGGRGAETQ
Procedure, shortened: as §1

ELF3 = biological target: T10, ELF3 (Homo sapiens, UniProt P78545 1-371); details: protein: recombinant; tags: N-terminal GST; dsDNA, one strand shown
T10 sequence: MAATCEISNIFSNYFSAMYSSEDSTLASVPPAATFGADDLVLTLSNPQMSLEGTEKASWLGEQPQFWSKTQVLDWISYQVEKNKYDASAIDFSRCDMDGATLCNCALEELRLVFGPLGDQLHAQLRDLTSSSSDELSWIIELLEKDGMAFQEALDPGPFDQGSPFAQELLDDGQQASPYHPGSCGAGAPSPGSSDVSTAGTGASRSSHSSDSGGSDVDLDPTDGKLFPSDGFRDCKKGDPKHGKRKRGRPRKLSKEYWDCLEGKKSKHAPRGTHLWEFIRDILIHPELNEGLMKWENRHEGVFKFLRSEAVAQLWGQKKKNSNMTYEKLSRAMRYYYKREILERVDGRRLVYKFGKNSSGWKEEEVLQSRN
Procedure, shortened: as §1

CRX = CRX (Homo sapiens, UniProt O43186 1-299); details: protein: recombinant; tags: N-terminal GST; dsDNA, one strand shown
CRX, sequence (O43186 whole entry): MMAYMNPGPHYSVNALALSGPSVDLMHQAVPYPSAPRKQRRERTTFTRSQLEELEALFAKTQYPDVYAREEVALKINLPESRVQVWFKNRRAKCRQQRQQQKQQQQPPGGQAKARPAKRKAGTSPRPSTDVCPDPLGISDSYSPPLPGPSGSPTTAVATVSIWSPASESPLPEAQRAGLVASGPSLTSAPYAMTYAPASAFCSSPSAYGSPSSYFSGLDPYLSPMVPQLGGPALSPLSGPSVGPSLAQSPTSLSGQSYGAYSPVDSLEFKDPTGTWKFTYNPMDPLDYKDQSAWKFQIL
Procedure, shortened: as §1

ETV1 = ETV1 (Homo sapiens, UniProt P50549 1-477); details: protein: recombinant; tags: N-terminal GST; dsDNA, one strand shown
ETV1, sequence (P50549 whole entry): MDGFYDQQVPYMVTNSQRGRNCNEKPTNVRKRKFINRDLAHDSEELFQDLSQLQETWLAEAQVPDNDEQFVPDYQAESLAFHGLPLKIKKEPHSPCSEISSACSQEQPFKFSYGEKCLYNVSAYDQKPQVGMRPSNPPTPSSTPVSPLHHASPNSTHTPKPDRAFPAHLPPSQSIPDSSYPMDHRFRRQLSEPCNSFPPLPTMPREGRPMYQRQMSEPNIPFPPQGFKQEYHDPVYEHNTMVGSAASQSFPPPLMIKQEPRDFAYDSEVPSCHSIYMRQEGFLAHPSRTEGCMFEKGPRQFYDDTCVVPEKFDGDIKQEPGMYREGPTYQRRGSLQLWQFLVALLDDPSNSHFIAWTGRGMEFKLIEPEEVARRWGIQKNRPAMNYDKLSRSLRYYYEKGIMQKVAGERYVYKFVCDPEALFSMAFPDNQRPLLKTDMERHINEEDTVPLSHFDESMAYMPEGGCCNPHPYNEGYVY
Procedure, shortened: as §1

Row | Sequence | binding signal (FLI1) | binding signal (ELK1) | binding signal (GABPA) | binding signal (ERG) | binding signal (ELF1) | binding signal (EHF) | binding signal (SPI1) | binding signal (SPIB) | binding signal (ELK3) | binding signal (FEV) | binding signal (ETV5) | binding signal (HSF1) | binding signal (ELF4) | binding signal (ELK4) | binding signal (ETV2) | binding signal (ELF3) | binding signal (CRX) | binding signal (ETV1)
1 | TTACGC | 1.15 fold enrichment (6-mer frequency, TF over GST control) | 1.06 fold enrichment (6-mer frequency, TF over GST control) | 1.07 fold enrichment (6-mer frequency, TF over GST control) | 1.08 fold enrichment (6-mer frequency, TF over GST control) | 1.12 fold enrichment (6-mer frequency, TF over GST control) | 1.06 fold enrichment (6-mer frequency, TF over GST control) | 1.07 fold enrichment (6-mer frequency, TF over GST control) | 1.02 fold enrichment (6-mer frequency, TF over GST control) | 1.21 fold enrichment (6-mer frequency, TF over GST control) | 1.1 fold enrichment (6-mer frequency, TF over GST control) | 1.19 fold enrichment (6-mer frequency, TF over GST control) | 1.39 fold enrichment (6-mer frequency, TF over GST control) | 1.19 fold enrichment (6-mer frequency, TF over GST control) | 1.04 fold enrichment (6-mer frequency, TF over GST control) | 1.16 fold enrichment (6-mer frequency, TF over GST control) | 1.01 fold enrichment (6-mer frequency, TF over GST control) | 1.81 fold enrichment (6-mer frequency, TF over GST control) | 1.13 fold enrichment (6-mer frequency, TF over GST control)
2 | AAGGTA | 1.1 fold enrichment (6-mer frequency, TF over GST control) | 1.08 fold enrichment (6-mer frequency, TF over GST control) | 1.18 fold enrichment (6-mer frequency, TF over GST control) | 1.05 fold enrichment (6-mer frequency, TF over GST control) | 1.13 fold enrichment (6-mer frequency, TF over GST control) | 1.1 fold enrichment (6-mer frequency, TF over GST control) | 1.07 fold enrichment (6-mer frequency, TF over GST control) | 1.05 fold enrichment (6-mer frequency, TF over GST control) | 1.09 fold enrichment (6-mer frequency, TF over GST control) | 1.02 fold enrichment (6-mer frequency, TF over GST control) | 1.11 fold enrichment (6-mer frequency, TF over GST control) | 1.11 fold enrichment (6-mer frequency, TF over GST control) | 1.1 fold enrichment (6-mer frequency, TF over GST control) | 1.14 fold enrichment (6-mer frequency, TF over GST control) | 1.07 fold enrichment (6-mer frequency, TF over GST control) | 1.16 fold enrichment (6-mer frequency, TF over GST control) | 1.05 fold enrichment (6-mer frequency, TF over GST control) | 1.11 fold enrichment (6-mer frequency, TF over GST control)
